About 2,400 (1.1%) of roughly 220,000 compounds were called active. Entries that show only a call come without a potency. About 7% were inconclusive and are not listed. Calls follow the shape of the dose curve; as a rule, active = well fitted inhibition curve with a large enough effect; inconclusive = small, poorly fitted or top-dose-only effect, or effect the other way; inactive = no such curve, though single readings can be large or run the other way. The full list was thinned out, with actives kept by preference.
Potency is read from the fitted curve at half-maximal effect.

This assay can be described thus: qHTS Multiplex Assay to Identify Dual Action Probes in a Cell Model of Huntington: Aggregate Formation (GFP). Also: nearly all actives have a fitted effect of over 60% in size. The following applies: PC12 HttQ103-GFP aggregates, Acumen cytometry, 40 h; series mostly up to 9.22 µM. In outline:
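PC12/HTTQ103-GFP, ecdysone-inducible; teb 100 nM; cpd qHTS titration; GFP aggregates read on laser cytometer, Ex 488/Em 500-530 nm.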
(In general: Quantitative high-throughput screening tests each substance at several concentrations.)
Turning to `CCCCC(C(=O)OCC(=O)c1ccc(OC)cc1)N1C(=O)c2ccccc2C1=O` (stereo not given), the Potency result was “inactive”.
As for `COc1cc(OC)nc(S(C)(=O)=O)n1`, the entry is “inactive”; as for `S=c1[nH]nc(-c2cc(-c3ccsc3)n[nH]2)n1-c1ccccc1`, “inactive”.
Then `CC(C)OCCCNc1ncnc2c1[nH]c1ccc(F)cc12`, with 2.24 µM (active).
Then `Cn1c(=O)c2c(nc(NCc3ccccc3)n2CC(N)=O)n(C)c1=O`, with “inactive”; and `O=C(O)CSCC(=O)Nc1cccc(C(F)(F)F)c1`, with “inactive”; and `CCOC(=O)c1c(-c2ccc(C)cc2)csc1/N=C(\C)C1=C(O)c2ccccc2C1=O`, with “inactive”.
As to `Cc1c(S(=O)(=O)NCc2ccccc2)c(=O)n(C)c(=O)n1C`, the Potency result is “inactive”.
Then `O=C(c1ccco1)N1CCN(CCOc2ccccc2)CC1`, with “inactive”; and `Cc1ccc(NC(=O)Cn2nc(C)c3ccccc3c2=O)c(C)c1`, with “inactive”; and `CCOC(=O)CSc1nnc(NC(=O)c2cccc(S(=O)(=O)N3CCCCC3)c2)s1`, with “inactive”.
Then `Fc1ccc2[nH]c3c(N4CCN(Cc5ccc6c(c5)OCO6)CC4)ncnc3c2c1`, with 3.55 µM (active); and `CCOC(=O)N1CCN(C(=O)C2CCN(Cc3ccc(OC)cc3OC)CC2)CC1`, with “inactive”; and `O=C(Nc1cn(-c2ccccc2)nc1-c1ccccc1)c1ccccc1`, with “inactive”.
Then `COc1cc(C(F)(F)F)c(C(=O)N(C)c2ccc(Cl)cc2)cn1`, with “inactive”.
As to `CCNC(=S)N1CCN(CCN=CC2=C(O)CC(C)(C)CC2=O)CC1`, the Potency result is “inactive”.
As for `CC(C)n1cnc2c(Nc3cccc(Cl)c3)nc(N(CCO)CCCO)nc21`, the entry is “inactive”.
As for `CCOc1cc(N2CCOCC2)c(OCC)cc1NC(=O)COc1cccc2cccnc12`, the figure is 3.55 µM (active); as for `O=C(Cc1c(F)cccc1Cl)Nc1ccc(-n2cnnn2)cc1`, “inactive”; as for `O=C(N/N=C\c1cccc(Br)c1)c1ccccc1-n1cccc1`, “inactive”.
Then `COc1ccc(NC(=O)C2CCC(CNc3c(N4CCCCC4)c(=O)c3=O)CC2)c(OC)c1` (stereo not given), with “inactive”; and `N#Cc1c(C(F)(F)F)cc(-c2cccs2)nc1N1CCCCC1`, with “inactive”.
For `O=c1c([N+](=O)[O-])cc(C(F)(F)F)cn1Cc1cccc(Cl)c1`, the Potency result was “inactive”.
As for `O=C(CSc1n[nH]c(-c2cccnc2)n1)Nc1ccnc2ccccc12`, the entry is “inactive”; as for `CN(C)N=Nc1ccc2nc[nH]c2c1`, “inactive”; as for `Cc1ccc(C(=O)Nc2nnc(-c3cccs3)s2)cc1C`, “inactive”.
As for `O=C(CCC(=O)Nc1ccccc1)N/N=C/c1ccccc1F`, the entry is “inactive”; as for `Oc1c(Cl)cc(Cl)c(Cl)c1Cc1c(O)c(Cl)cc(Cl)c1Cl`, 5.62 µM (active).
In the case of `NC(=O)Cc1ccc2c(c1)[nH]c1ccccc12`, the Potency result is “inactive”.
`O=C(Nc1cc(Cl)cc(Cl)c1)C(NCCCO)c1ccccc1` (stereo not given): the Potency result was “inactive”.
As to `Cc1ccc(S(=O)(=O)N2CCN(C(=O)COC(=O)c3c(C)noc3C)CC2)c(C)c1`, the Potency entry is “inactive”.
Then `CCOC(=O)N1CCN(C(=O)C2CCN(c3ncnc4c3sc3cccc(F)c34)CC2)CC1`, with 10 µM (active); and `CCc1cc(C(=O)c2ccc(OC)cc2)c(NC(=O)CN2CCN(C)CC2)s1`, with “inactive”; and `C/C=C/C=N/NC(=O)c1ccncc1`, with “inactive”.
Then `COc1ccc(CCN2C(=O)CC(N3CCC(C(N)=O)CC3)C2=O)cc1OC` (stereo not given), with “inactive”; and `O=C(CC(O)(C(F)(F)F)C(F)(F)F)Nc1ccc(Cl)c(Cl)c1`, with 5.01 µM (active).
Then `O=C(O)c1ccc(NC(=O)C2CCCCC2)cc1`, with “inactive”; and `CN(C)C(=O)c1coc2nc3ccccc3nc12`, with “inactive”.
For `COc1ccc(-c2cc(C(F)(F)F)nc(S(C)(=O)=O)n2)cc1OC`, the Potency is 10 µM (active).
On to `O=C(NCCN1CCOCC1)c1ccc2c(c1)N(Cc1ccc(Cl)cc1)CCS2`, for which the Potency result was “inactive”.
Then `C=CCN(c1ccccc1C(=O)NCC(=O)OCC)S(=O)(=O)c1ccc(C)cc1`, with “inactive”; and `CC(NC(=O)C(C)(C)C)C(c1cccs1)N1CCN(Cc2ccccc2)CC1` (stereo not given), with “inactive”.
On to `CCc1ccc(S(=O)(=O)NCC(O)COc2ccc(OC)cc2)cc1` (stereo not given), for which the Potency result was “inactive”.
As for `COc1cccc(-c2nnc(NC(=O)c3ccc(S(=O)(=O)N(CC(C)C)CC(C)C)cc3)o2)c1`, the figure is 5.01 µM (active); as for `O=C(N/N=C/c1ccccn1)c1cccnc1`, “inactive”.
For the molecule `Cc1cccc(NC(=O)c2sc3nc4c(c(-c5ccco5)c3c2N)CCC4)c1`, the Potency entry was “inactive”.
Turning to `Cc1cc(N)n(-c2ccc(S(=O)(=O)N3CCCC3)cc2[N+](=O)[O-])n1`, the Potency result is “inactive”.
Then `O=c1[nH]n2c(-c3ccccc3)nc(O)c2c2ccccc12`, with “inactive”.
As for `O=C(Cc1ccc(-c2ccccc2)cc1)NC(c1ccccc1)c1ccccc1`, the entry is “inactive”; as for `N#Cc1ccc(C(=O)Nc2nc(-c3cccs3)c(C(=O)C(F)(F)F)s2)cc1`, 2.82 µM (active); as for `CCOc1cc(N2CCOCC2)c(OCC)cc1NC(=O)c1cc(C)nc2ccccc12`, “inactive”.
Then `C/C(=N/NC(=O)c1ccn(C)n1)c1ccncc1`, with “inactive”; and `Cn1nnc(NC(=O)CSc2ncn[nH]2)n1`, with “inactive”; and `CCc1cc(CNC(=O)CC2C(=O)NCCN2Cc2ccccc2C(F)(F)F)on1` (stereo not given), with “inactive”.
Consider `Cc1nc2ccccc2c(C)c1C(=O)c1ccc(F)cc1`, for which the Potency was 7.94 µM (active).
As for `COc1cccc(OC)c1CN(C)C(=O)c1cnccc1C(F)(F)F`, the entry is “inactive”; as for `CC1CCCCN1S(=O)(=O)c1ccc(S(=O)(=O)N(CC(=O)Nc2ccccc2)Cc2cccs2)cc1` (stereo not given), “inactive”; as for `Cc1ccc(S(=O)(=O)NCc2csc(C)n2)c(C)c1`, “inactive”.
As to `CC[n+]1c(C)n(-c2ccccc2)c2ccc(NC(C)=O)cc21`, the Potency was 3.98 µM (active).
As for `O=C(N/N=C/c1ccc2c(c1)OCO2)c1ccc(Cn2cc([N+](=O)[O-])cn2)o1`, the entry is “inactive”.
In the case of `CCN(CC)S(=O)(=O)c1ccc(N(C)CCc2ccc(OC)c(OC)c2)nc1`, the Potency result is “inactive”.
As for `O=C(Cc1ccc2c(c1)CCCC2)Nc1ccccc1Cl`, the Potency result was “inactive”.
In the case of `CC(C)(C)c1cc(P(=O)(c2ccccc2)c2ccccc2)ccc1O`, the Potency result was “inactive”.
Then `CCOc1cccc(C(=O)Nc2cccnc2)c1`, with “inactive”; and `Cc1nnc(N/N=C/c2ccccn2)[nH]c1=O`, with “inactive”; and `O=C1N(c2ccccc2)C(=Nc2ccccc2)SC12CC2`, with “inactive”.
Then `Clc1ccc(CSc2nnc3c(n2)[nH]c2ccccc23)cc1`, with “inactive”; and `O=C(NCc1ccncc1)C(=O)NCc1ccco1`, with “inactive”; and `CCOC(=O)N1CCN(C(=O)c2ccc3c(c2)N(Cc2ccc(C)cc2)CCS3)CC1`, with 11.2 µM (active).
As for `Cc1ccc(C)c2c1cc(C)c1nnc(SCC(=O)Nc3cccc(C(=O)O)c3)n12`, the entry is “inactive”; as for `COc1ccccc1N(C)S(=O)(=O)c1ccc(C(=O)NC2CCCCCC2)cc1`, “inactive”.
For `COC(=O)c1ccc(Cc2ccccc2)o1`, the Potency is 0.0004 µM (active).
Then `CC(C)(C)OC(=O)NCCCCCC(=O)N/N=C/c1coc2ccccc2c1=O`, with “inactive”.
Then `CN(NC(=O)c1ccccc1)c1nc2ccccc2nc1C(F)(F)F`, with “inactive”; and `Cc1nnc(-c2ccc(Oc3ccc(C)c(C)c3)c([N+](=O)[O-])c2)o1`, with 11.2 µM (active); and `Cc1cc(C(=O)Nc2c(C)nn(Cc3ccccc3)c2C)on1`, with “inactive”.
With `NC(=O)c1ccc(NC(=O)COC(=O)c2ccc([N+](=O)[O-])cc2)cc1`, the Potency result was “inactive”.
As for `Cc1c(NC(=O)C(=O)N/N=C/c2cccs2)c(=O)n(-c2ccccc2)n1C`, the entry is “inactive”.
As for `Cc1cc(C)cc(NS(=O)(=O)c2ccc(F)cc2)c1`, the Potency result was “inactive”.
Then `N/C(=N/O)c1cccn1Cc1ccccc1[N+](=O)[O-]`, with “inactive”.
For `CC(=O)Nc1nc(C)c(-c2csc(Nc3ccc(S(N)(=O)=O)cc3)n2)s1`, the Potency result was “inactive”.
Then `CCOC(=O)C1=C(c2ccc(OC)cc2)C(=O)c2ccccc2C1=O`, with 11.2 µM (active).
Consider `O=C(O)Cc1ccc(-c2ccccc2)cc1`, for which the Potency entry was “inactive”.
Then `CCn1c(/C=C/c2ccc([N+](=O)[O-])o2)nc2ccccc2c1=O`, with 11.2 µM (active); and `C/C=N/N(c1ccccc1)c1ccccc1`, with “inactive”; and `CCOC(=O)N1CCN(Cc2nc3c(c(=O)n(C)c(=O)n3C)n2Cc2ccccc2)CC1`, with “inactive”.
Consider `Cc1cccc(CSc2nnc(Cn3c(=O)sc4ccccc43)n2C)c1`, for which the Potency entry is “inactive”.
As for `CCOc1ccc(NC(=O)CCC(=O)N/N=C/c2ccc([N+](=O)[O-])s2)cc1`, the entry is “inactive”; as for `CSc1nc(N(C)NC(=O)c2cccc(C)c2)c2ccccc2n1`, 1.26 µM (active).
As for `Cc1cc(=O)[nH]c(SCC(=O)Nc2ccc(Br)cc2)n1`, the entry is “inactive”; as for `Cc1ccc(Cl)c(OCC(=O)NN2CCN(C)CC2)c1`, “inactive”; as for `CC(/C=C/c1ccco1)=N/NC(=O)C1COc2ccccc2O1` (stereo not given), “inactive”.
As for `CN(C)c1ccnc2sc3c(=O)n(Cc4ccccc4)cnc3c12`, the figure is 7.08 µM (active); as for `Cc1cc2ncn(CCCCOc3ccccc3)c2cc1C`, 11.2 µM (active).
Regarding `CC(CNS(=O)(=O)c1ccc(Br)cc1)CN(C)C` (stereo not given), the Potency result is “inactive”.
Then `Cc1[nH]n(-c2ccccc2)c(=O)c1/C=N/NC(=O)c1ccoc1C`, with 7.08 µM (active); and `CC(=O)NC(CC(=O)Nc1nccs1)c1ccccc1` (stereo not given), with “inactive”; and `COC(=O)c1sc(C(F)(F)F)c(-c2ccccc2)c1S(=O)(=O)N(C)C`, with “inactive”.
As to `COc1ccc(NC(=S)Nc2ccccc2Cl)cn1`, the Potency entry was “inactive”.
Then `COCCNC(=O)c1snc2ccc(Cl)cc12`, with 10 µM (active).
Then `CC(NC(=S)Nc1ccccc1)C(c1cccs1)N1CCOCC1` (stereo not given), with “inactive”; and `O=C(Nc1nncs1)c1ccccc1NS(=O)(=O)c1cccs1`, with “inactive”; and `COC(=O)c1sccc1NC(=O)CC1C(=O)NCCN1C(=O)Nc1ccc(F)cc1F` (stereo not given), with “inactive”.
`CCOC(=O)C1CCN(c2ncnc3c2oc2ccc(Br)cc23)CC1`: the Potency entry is “inactive”.
As for `CC(C)Cc1ccc(S(=O)(=O)N2CCN(C(=O)c3ccco3)CC2)cc1`, the figure is 10 µM (active); as for `O=C(Nc1ccc(Br)cn1)C1CCN(S(=O)(=O)c2cccs2)CC1`, “inactive”.
Then `O=C(C[n+]1cc(-c2ccc(Cl)c(Cl)c2)n2c1CCC2)c1cccs1`, with “inactive”.
For `COc1ccc(Cl)cc1CSc1ncn[nH]1`, the Potency entry is “inactive”.
Consider `O=C(N/N=C/c1ccccc1O)/C(=C/c1ccccc1)CCO`, for which the Potency was 7.94 µM (active).
As for `CN(C(=O)CCn1c(=S)oc2ccccc21)C1CCCCC1`, the entry is “inactive”.

(Values after PubChem BioAssay AID1688 (National Center for Advancing Translational Sciences (NCATS), 2009).)
